Results on five molecules are retold here after the supplement of paper PMC4022240.

Sequences and labels used below:
T1: HaloTag-ATRX ADD domain (163-292)
T1 chain: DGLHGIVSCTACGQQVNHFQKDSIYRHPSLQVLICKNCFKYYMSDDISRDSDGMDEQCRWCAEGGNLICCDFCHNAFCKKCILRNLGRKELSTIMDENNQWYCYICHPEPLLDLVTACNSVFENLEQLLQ

B1: Unmod H3 variant V G L F E D T N L C A I H (peptide)
chain: VGLFEDTNLCAIH
B2: Unmod H2B variant E I Q T A V R L L L P G E (peptide)
chain: EIQTAVRLLLPGE
B3: Unmod H2B variant E G T K A V T K Y T S A K (peptide)
chain: EGTKAVTKYTSAK
B4: Unmod H3 variant A L Q E A C E A Y L V G L (peptide)
chain: ALQEACEAYLVGL
B5: Unmod H3 variant A T K A A R K S A P S T G (peptide)
chain: ATKAARKSAPSTG

± gives the standard deviation.

The target in the first assay is T1, HaloTag-ATRX ADD domain (163-292). Put plainly: peptide microarray binding signal (635 nm), min-max normalized on array (fraction of array maximum); higher = stronger binding. Particulars: peptide region: Unmod H3 variant; binder concentration: 50 nM. The method in brief: (§1)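 For each library, binding signal was taken as the triplicate-spot mean intensity and then min-max scaled. Spots of histone 13-mer peptide–cellulose conjugates on nitrocellulose, printed in triplicate with a Cy3 tracer, were probed for 1 h at 4°C with either biotin-labelled HaloTag reader fusions (10 nM to 1 μM) and streptavidin-Alexa Fluor 647 or rabbit histone antibodies (1:10,000 to 1:2,000) and anti-rabbit Alexa 647. Readout at 635 nm came from an Axon GenePix 4000B.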
Turning to B1, the “peptide microarray binding signal” value was determined as 0.00179 ± 3.6e-05.

With B4, the “peptide microarray binding signal” value came out at 0.00166 ± 5.9e-05.

As to B5, the “peptide microarray binding signal” value turned out to be 0.00285 ± 0.00016.

The assay is the same for the next values; noted with them: peptide region: Unmod H3 variant; binder concentration: 500 nM.
Turning to B1, the “peptide microarray binding signal” value stood at 0.0031 ± 4.8e-05.

Consider B4, for which the “peptide microarray binding signal” value came out at 0.00148 ± 3.6e-05.

For the molecule B5, the “peptide microarray binding signal” value is 0.00757 ± 0.00026.

The next assay addresses HaloTag-ING2 PHD (mouse Ing2 200-280). Described as above. The conditions noted are these: peptide region: Unmod H3 variant; binder concentration: 10 nM. The method in brief:
as §1
Take B1: the “peptide microarray binding signal” value stood at 0.002686 ± 1.5e-05.

As to B4, the “peptide microarray binding signal” value was found to be 0.00179 ± 2.8e-05.

B5: the “peptide microarray binding signal” value is 0.0164 ± 0.0095.

Staying with this assay, now noted: peptide region: Unmod H3 variant; binder concentration: 100 nM.
Regarding B1, the “peptide microarray binding signal” value was 0.00241 ± 4e-05.

As for B4, the “peptide microarray binding signal” value worked out at 0.00163 ± 4.4e-05.

Regarding B5, the “peptide microarray binding signal” value is 0.00943 ± 0.00062.

Another assay deals with anti-H3K4me3 antibody ab8580. The description is as above. Particulars: peptide region: Unmod H3 variant; binder concentration: 1:2,000 dilution. A digest of the protocol: as §1
As to B1, the “peptide microarray binding signal” value was found to be 0.000472 ± 9.3e-06.

Turning to B4, the “peptide microarray binding signal” value came out at 0.0004342 ± 4.3e-06.

For the molecule B5, the “peptide microarray binding signal” value stood at 0.00109 ± 3.3e-05.

Still in this assay, the particulars now being: peptide region: Unmod H3 variant; binder concentration: 1:10,000 dilution.
In the case of B1, the “peptide microarray binding signal” value turned out to be 0.000628 ± 6.7e-06.

Consider B4, for which the “peptide microarray binding signal” value was 0.000628 ± 6.7e-06.

In the case of B5, the “peptide microarray binding signal” value is 0.001312 ± 1.3e-05.

A further assay deals with anti-H3K9me3 antibody ab8898. The description is as above. Particulars: peptide region: Unmod H3 variant; binder concentration: 1:2,000 dilution. The method in brief: as §1
Regarding B1, the “peptide microarray binding signal” value is 0.000287 ± 7.8e-06.

As for B4, the “peptide microarray binding signal” value amounted to 0.000393 ± 1.4e-05.

Turning to B5, the “peptide microarray binding signal” value stood at 0.000695 ± 2.7e-05.

Still in this assay, the particulars now being: peptide region: Unmod H3 variant; binder concentration: 1:10,000 dilution.
In the case of B1, the “peptide microarray binding signal” value was 0.000807.

In the case of B4, the “peptide microarray binding signal” value came to 0.000519 ± 5.6e-06.

Consider B5, for which the “peptide microarray binding signal” value is 0.000923 ± 9.6e-06.

The target of a further assay is T1, HaloTag-ATRX ADD domain (163-292). The description is as above. The conditions noted are these: peptide region: Unmod H2B variant; binder concentration: 50 nM. A digest of the protocol: as §1
Regarding B2, the “peptide microarray binding signal” value is 0.0176 ± 0.00047.

On to B3, for which the “peptide microarray binding signal” value was determined as 0.0108 ± 0.00025.

Still in this assay, the particulars now being: peptide region: Unmod H2B variant; binder concentration: 500 nM.
Consider B2, for which the “peptide microarray binding signal” value is 0.041 ± 0.0018.

Take B3: the “peptide microarray binding signal” value turned out to be 0.0351 ± 0.00073.

A further assay has as its target HaloTag-ING2 PHD (mouse Ing2 200-280). The description is as above. The conditions noted are these: peptide region: Unmod H2B variant; binder concentration: 10 nM. The method in brief:
as §1
Regarding B2, the “peptide microarray binding signal” value worked out at 0.0245 ± 0.0014.

B3: the “peptide microarray binding signal” value was 0.00776 ± 0.00021.

The assay is the same for the next values; noted with them: peptide region: Unmod H2B variant; binder concentration: 100 nM.
As for B2, the “peptide microarray binding signal” value came out at 0.0434 ± 0.0033.

For B3, the “peptide microarray binding signal” value came out at 0.0322 ± 0.0032.

Another assay addresses anti-H3K4me3 antibody ab8580. The description is as above. Particulars: peptide region: Unmod H2B variant; binder concentration: 1:2,000 dilution. A digest of the protocol:
as §1
With B2, the “peptide microarray binding signal” value is 0.00893 ± 0.00076.

In the case of B3, the “peptide microarray binding signal” value came out at 0.00196 ± 9.7e-05.

The assay is the same for the next values; noted with them: peptide region: Unmod H2B variant; binder concentration: 1:10,000 dilution.
Turning to B2, the “peptide microarray binding signal” value turned out to be 0.0164 ± 0.00068.

In the case of B3, the “peptide microarray binding signal” value worked out at 0.0028 ± 0.00015.

The next assay addresses anti-H3K9me3 antibody ab8898. Described as above. Particulars: peptide region: Unmod H2B variant; binder concentration: 1:2,000 dilution. A digest of the protocol:
as §1
Turning to B2, the “peptide microarray binding signal” value was found to be 0.00628 ± 0.00047.

For B3, the “peptide microarray binding signal” value came out at 0.000544 ± 1.7e-05.

The assay is the same for the next values; noted with them: peptide region: Unmod H2B variant; binder concentration: 1:10,000 dilution.
As to B2, the “peptide microarray binding signal” value was 0.0106 ± 0.0002.

Regarding B3, the “peptide microarray binding signal” value stood at 0.00115.
